# D2 PAM-1: HTS Assay for Positive Allosteric Modulators of the Human D2 Dopamine Receptor: Primary Screen for Potentiators; D(2) dopamine receptor (Homo sapiens), P14416; HEK293 T-REx D2, calcium flux, EC20 dopamine potentiation; potentiation, % at 10 µM; 340,000 compounds, 0.34% hits; AID 485347, 2010;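 active means potentiation over 3 SD above the plate norm, cut at about 30% in these data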
# Target sequence (P14416 whole entry, looked up): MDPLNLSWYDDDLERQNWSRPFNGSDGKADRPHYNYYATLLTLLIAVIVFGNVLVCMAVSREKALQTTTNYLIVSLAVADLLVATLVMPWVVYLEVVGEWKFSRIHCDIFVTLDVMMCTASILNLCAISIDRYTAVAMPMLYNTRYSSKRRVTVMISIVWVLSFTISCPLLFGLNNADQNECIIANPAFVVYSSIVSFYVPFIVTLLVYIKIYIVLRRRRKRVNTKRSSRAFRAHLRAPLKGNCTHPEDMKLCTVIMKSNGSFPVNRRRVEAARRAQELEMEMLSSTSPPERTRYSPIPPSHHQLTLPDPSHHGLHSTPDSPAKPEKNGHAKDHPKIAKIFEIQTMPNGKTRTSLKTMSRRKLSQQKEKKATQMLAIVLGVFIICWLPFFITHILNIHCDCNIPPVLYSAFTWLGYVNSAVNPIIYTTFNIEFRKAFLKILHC
#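 Primary screen. Calcium kinetics in induced HEK293 T-REx D2 cells: compound pre-addition 180 s, EC20 dopamine, 180 s more.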
# D2 ag-1: HTS Assay for Allosteric Agonists of the Human D2 Dopamine Receptor: Primary Screen for Agonists; 340,000 compounds, 0.53% hits; D(2) dopamine receptor (Homo sapiens), P14416; activation, % at 2 µM; HEK293 T-REx D2 cells, calcium flux agonist mode;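 active means activation over 3 SD above normal in the single-dose calcium agonist read, cut at about 30% in these data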
#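 Agonism scored from kinetic calcium signal (1 read/sec, 180 s) following compound pin transfer, after a 10 s baseline. Cells: HEK293 Trex line expressing inducible D2 receptor coupled to calcium, dye-loaded after overnight culture at 30 C.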
# D2 antag: HTS Assay for Allosteric Antagonists of the Human D2 Dopamine Receptor: Primary Screen for Antagonists; HEK293 TREx D2 cells, calcium flux, dopamine EC80; inhibition, % at 10 µM; 340,000 compounds, 2% hits; AID 485344, 2010; in the data active means inhibition above about 30%; inactive means below that, where a call was filed
#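 Calcium flux kinetic readout in an inducible HEK293 TREx D2 line plated overnight at 30 C. After 180 s compound exposure, an EC80 dopamine challenge follows with another 180 s kinetic read to detect antagonism.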
# D2 PAM-2: Beta-Arrestin HTS for Positive Allosteric Modulators of the Human D2 Dopamine Receptor: Potentiators; D(2) dopamine receptor (Homo sapiens), P14416; DiscoveRx D2 beta-arrestin cells, luminescence, 90 min; 100% = 57 uM dopamine signal; potentiation, % (test concentration not listed); 360,000 compounds, 0.23% hits; AID 624464, 2012; in the data active means potentiation above about 50%
#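 D2 cells co-treated with compound plus 50 nM dopamine (EC20) for 90 min at 37 deg C to detect potentiation. Beta-arrestin recruitment was read as enzyme-fragment luminescence after 1 h at ambient temperature. Full response was set by 57 uM dopamine.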
# D2 ag-2: Beta-Arrestin HTS for Positive Allosteric Modulators of the Human D2 Dopamine Receptor: Agonists; D(2) dopamine receptor (Homo sapiens), P14416; DiscoveRx PathHunter D2 beta-arrestin, luminescence, 90 min; 100% = 57 uM dopamine signal; activation, % (concentration not given with the values); 360,000 compounds, 0.084% hits; AID 624465, 2012; in the data active means activation above about 40%
#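 DiscoveRx PathHunter D2 beta-arrestin cells (2,100/well) attached overnight, then compound-stimulated 90 min at 37 C in HBSS/10 mM HEPES/0.1% Tween-20 buffer; beta-galactosidase complementation read by luminescence after 1 h at ambient temperature. Dopamine 57 uM final (EC100) as control.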
# Hits are given with their value; n = inactive; u = inconclusive; x = no result given. Sampled rows, rich in hits. Any-hit rate of the full collection: about 2.4%.
SMILES,D2 PAM-1,D2 ag-1,D2 antag,D2 PAM-2,D2 ag-2
O=C(NCc1ccco1)c1ccc2c(c1)N(Cc1ccccc1F)C(=O)c1ccccc1S2=O (stereo not drawn),n,n,x,x,x
CCCN1CN(Cc2ccco2)c2nc3ccccc3n2C1,n,n,43,n,n
C=C(C)Cn1c(SCC(=O)Nc2ccccc2C)nc2sc3c(c2c1=O)CCCC3,x,n,x,x,x
FC(F)Sc1ccc(NC(=S)NC2CCCCC2)cc1,n,n,n,n,n
Cn1c(CC(=O)Nc2ccc(Cl)c(Cl)c2)nnc1SCC(=O)Nc1nccs1,n,n,n,n,n
O=C(N/N=C/c1cc2c(cc1Br)OCO2)c1ccccn1,n,n,n,n,n
Cc1c(Cl)cccc1-n1nnc(-c2nc(-c3ccc4c(c3)OCO4)no2)c1C,n,n,x,x,x
O=C(NCCc1cnc[nH]1)Nc1cccc(C(F)(F)F)c1,n,n,40.2,n,n
C[C@H](CO)N1C[C@H](C)[C@H](CN(C)C(=O)OCc2ccccc2)OCc2cnnn2CCCC1=O,x,x,x,n,n
COc1ccccc1CNC(=O)CS(=O)(=O)Cc1nc(-c2ccccc2C)oc1C,n,n,x,x,x
CCn1cc(C(=O)OCC(=O)c2cc(C)n(-c3cccc(C(F)(F)F)c3)c2C)c(=O)c2ccc(C)nc21,31,n,n,n,n
COc1ccc(N2CCN(C(=O)c3ccccc3)CC2)c([N+](=O)[O-])c1,n,n,n,n,n
COCCN1C(=O)/C(=C/c2ccc(N3CCCC3)cc2C)SC1=S,n,37,n,n,n
C/C(=N\Nc1ncnc2sc(C)c(C)c12)c1ccccn1,n,46,n,n,n
COc1cc(/C=C/C(=O)OCC(=O)NC(=O)NC(C)C)ccc1OCC#N,n,n,46,n,n
CN(C)CCOc1ccccc1-c1ccccc1,x,x,x,n,n
Cc1ccc(S(=O)(=O)NC(=O)C2(C)CCN2C(=O)Cc2ccc(Cl)cc2Cl)cc1 (stereo not drawn),x,x,x,n,n
O=C(CN1CCN(Cc2ccccc2)CC1)NCc1ccc(Cl)cc1,n,n,n,n,n
Nc1ccc(C(=O)N/N=C\C=C\c2cccc([N+](=O)[O-])c2)cc1,n,n,48,n,n
CCN(CC)CCNC(=O)C1c2cc(OC)c(OC)cc2C(=O)N(C)C1c1cccs1 (stereo not drawn),x,n,35,n,n
COc1ccc(CC(=O)Nc2ccc(S(=O)(=O)NCC3CCCO3)cc2)cc1 (stereo not drawn),n,n,31.8,n,n
Cc1ccc(-c2cc(C(=O)NC3CCCC3)no2)cc1,n,n,n,n,n
C#CCSc1nccc(-c2nn(-c3ccc(C)cc3)ccc2=O)n1,n,n,32,n,n
COc1ccc(NC(=O)CCCc2ccccc2)c(OC)c1,n,n,n,n,n
CCOC(=O)N1CCN(Cc2nc(N)nc(Nc3ccc(Cl)cc3)n2)CC1,n,n,n,n,n
SMILES,D2 PAM-1,D2 ag-1,D2 antag,D2 PAM-2,D2 ag-2
COc1ccc2oc(C)c(C(=O)c3ccc([N+](=O)[O-])cc3)c2c1,n,n,n,84,u
CC(C)(C)n1nc2c(c1NC(=O)Cc1ccc(F)cc1)CSC2,n,n,34.7,n,n
CCC(Sc1nc2ncccc2o1)C(=O)Nc1cccc(C)c1 (stereo not drawn),n,n,x,x,x
COc1ccc(NC(=O)c2cccc3c(=O)c4c([nH]c23)CCCC4)cc1,n,x,x,x,x
Cn1cccc1-c1cc2n(n1)CCC(=O)N2CC(=O)Nc1ccc(F)cc1Cl,n,n,x,x,x
Cc1ccc(C2CC(C(F)(F)F)n3ncc(C(=O)NCc4ccco4)c3N2)cc1 (stereo not drawn),n,n,37,n,n
CCc1ccc(OCc2nc(-c3ccc(OC)c(OC)c3)no2)c(Br)c1,n,n,x,x,x

# Screening data as filed in PubChem.
